In the supplement of paper PMC8728848:
About 410 targets per protein were measured; listed, in parts, are those with the strongest signals and a random draw of the rest.

Legend:
Experiment in all cases: glycan array binding signal (z-score within array); higher = stronger binding
Details in all cases: glycan notation: IUPAC condensed, linker removed
[1] = target: Fuc(a1-2)Gal
In short: (§1)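 Glycan array binding is given as a within-array Z-score, which can be read as non-binding when negative. The arrays, 3228 of them, came from the Consortium for Functional Glycomics database and were retained only where the protein sequence was available. Z-scores were averaged across arrays of the same protein sequence at different concentrations or buffers and across linkers.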

[2] = target: Fuc(a1-2)Gal(b1-3)GlcNAc(b1-3)GalNAc
In short: as §1

[3] = target: Fuc(a1-2)Gal(b1-4)GlcNAc(b1-3)[Fuc(a1-3)[Gal(b1-4)]GlcNAc(b1-6)]Gal(b1-4)Glc
In short: as §1

[4] = target: Fuc(a1-2)[Gal(a1-3)]Gal(b1-4)Glc
In short: as §1

[5] = target: Fuc(a1-2)[GalNAc(a1-3)]Gal
In short: as §1

[6] = target: Fuc(a1-2)[GalNAc(a1-3)]Gal(b1-3)GlcNAc(b1-2)Man(a1-3)[Fuc(a1-2)[GalNAc(a1-3)]Gal(b1-3)GlcNAc(b1-2)Man(a1-6)]Man(b1-4)GlcNAc(b1-4)[Fuc(a1-6)]GlcNAc
In short: as §1

[7] = target: Fuc(a1-2)[GalNAc(a1-3)]Gal(b1-4)GlcNAc(b1-2)Man(a1-3)[Fuc(a1-2)[GalNAc(a1-3)]Gal(b1-4)GlcNAc(b1-2)Man(a1-6)]Man(b1-4)GlcNAc(b1-4)[Fuc(a1-6)]GlcNAc
In short: as §1

[8] = target: Fuc(a1-2)[GalNAc(a1-3)]Gal(b1-4)[Fuc(a1-3)]GlcNAc
In short: as §1

[9] = target: Fuc(a1-2)[GalNAc(a1-3)]Gal(b1-4)[Fuc(a1-3)]GlcNAc(b1-3)GalNAc
In short: as §1

[10] = target: Fuc(a1-3)[GalNAc(b1-4)]GlcNAc
In short: as §1

[11] = target: Gal(a1-3)Gal(b1-3)GlcNAc(b1-2)Man
In short: as §1

[12] = target: Gal(a1-3)Gal(b1-3)GlcNAc(b1-6)GalNAc
In short: as §1

[13] = target: Gal(a1-3)Gal(b1-4)[Fuc(a1-3)]GlcNAc
In short: as §1

[14] = target: Gal(a1-3)GalNAc
In short: as §1

[15] = target: Gal(a1-3)[Gal(a1-4)]Gal(b1-4)GlcNAc
In short: as §1

[16] = target: Gal(a1-4)Gal(b1-4)Glc
In short: as §1

[17] = target: Gal(b1-3)GalNAc(a1-3)[Fuc(a1-2)]Gal(b1-4)Glc
In short: as §1

[18] = target: Gal(b1-3)GalNAc(b1-4)Gal(b1-4)Glc
In short: as §1

[19] = target: Gal(b1-3)GlcNAc(b1-3)Gal(b1-3)GlcNAc
In short: as §1

[20] = target: Gal(b1-3)GlcNAc(b1-3)Gal(b1-4)GlcNAc(b1-3)Gal(b1-4)GlcNAc(b1-2)[Gal(b1-3)GlcNAc(b1-3)Gal(b1-4)GlcNAc(b1-3)Gal(b1-4)GlcNAc(b1-6)]Man(a1-6)[Gal(b1-3)GlcNAc(b1-3)Gal(b1-4)GlcNAc(b1-3)Gal(b1-4)GlcNAc(b1-2)Man(a1-3)]Man(b1-4)GlcNAc(b1-4)[Fuc(a1-6)]GlcNAc
In short: as §1

[21] = target: Gal(b1-3)GlcNAc(b1-6)Gal(b1-4)GlcNAc
In short: as §1

[22] = target: Gal(b1-4)Glc6S
In short: as §1

[23] = target: Gal(b1-4)GlcNAc(b1-2)Man(a1-3)[Gal(b1-4)GlcNAc(b1-2)Man(a1-6)][Gal(b1-4)GlcNAc(b1-4)]Man(b1-4)GlcNAc(b1-4)[Fuc(a1-6)]GlcNAc
In short: as §1

[24] = target: Gal(b1-4)GlcNAc(b1-6)Gal(b1-4)GlcNAc
In short: as §1

[25] = target: Gal3S(b1-4)[Fuc(a1-3)]Glc6S
In short: as §1

[26] = target: Gal6P(b1-4)GlcNAc
In short: as §1

[27] = target: Gal6S(b1-3)GlcNAc
In short: as §1

[28] = target: Gal6S(b1-4)Glc
In short: as §1

[29] = target: GalNAc(a1-3)GalNAc
In short: as §1

[30] = target: GalNAc(b1-3)Gal(a1-4)Gal(b1-4)GlcNAc
In short: as §1

B1: AT3G09350(27) (Arabidopsis thaliana), Q84J81 (protein)
chain: MAKDGPNWDGLLKWSLSHADGTRPTRQLSEEDRKWFMEAMQSQTVDVVKRMKEITLVMQTPEQVLVEHGVTPEDIQDLLDELQEHVESIDMANDLHSIGGLVPLLSFLKNSHANIRAKAADVVSTIVQNNPRSQELVMETNALESLLSNFTSDTDIHARTQALGAISSLIRHNKPGVTAFKLANGYAGLRDALASDSVRFQRKALNLLQYLLQEDDSDRSIATGLGFPRVMMHLASSDDAEIREAALRGLLELSREKNDGSSSIDKSDEKLRQLLEERIKGITLMSQEDLETVKEERQLVDLLWSICYNEPSSLREKGLVVLPGEDALPPDVASKLFEPPLRASAANRNATEKKDEPMKLLGP
glycan array binding signal (z-score) [1]: -0.113 | glycan array binding signal (z-score) [2]: 0.676 | glycan array binding signal (z-score) [3]: -0.595 | glycan array binding signal (z-score) [4]: 2.16 | glycan array binding signal (z-score) [5]: -0.506 | glycan array binding signal (z-score) [6]: -0.677 | glycan array binding signal (z-score) [7]: 0.007 | glycan array binding signal (z-score) [8]: 0.498 | glycan array binding signal (z-score) [9]: 5.85 | glycan array binding signal (z-score) [10]: 3.56 | glycan array binding signal (z-score) [11]: 0.248 | glycan array binding signal (z-score) [12]: -0.449 | glycan array binding signal (z-score) [13]: -0.122 | glycan array binding signal (z-score) [14]: 2.5 | glycan array binding signal (z-score) [15]: 8.94 | glycan array binding signal (z-score) [16]: 2.11 | glycan array binding signal (z-score) [17]: -0.346 | glycan array binding signal (z-score) [18]: 1.91 | glycan array binding signal (z-score) [19]: -0.089 | glycan array binding signal (z-score) [20]: -0.059 | glycan array binding signal (z-score) [21]: 3.05 | glycan array binding signal (z-score) [22]: 0.57 | glycan array binding signal (z-score) [23]: -0.391 | glycan array binding signal (z-score) [24]: 3.1 | glycan array binding signal (z-score) [25]: -0.174 | glycan array binding signal (z-score) [26]: -0.424 | glycan array binding signal (z-score) [27]: -0.146 | glycan array binding signal (z-score) [28]: -0.106 | glycan array binding signal (z-score) [29]: -0.182 | glycan array binding signal (z-score) [30]: 4.3
